Shown are actives, neighbours in structure and some others; about 3.1% of the full set was active somewhere.
HIF act: HIF pathway transcriptional activation. U2OS HRE-luciferase reporter, luminescence; normalized: DMSO 0%, desferrioxamine 100%. activation, % at 7.5 µM (by protocol). 0.32% of 300,000 active;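 active = mean activation of at least 10% of the iron chelator positive control signal, with at least half of replicates also reaching 10%; inconclusive = mean and replicate majority disagree about reaching 10%; inactive = mean and most replicates under 10%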
HSF1 inh: HSF1 inhibition | NIH3T3-HGL HSE-luciferase, MG132-induced, luminescence 8 h; active compounds read low | activity change, negative = inhibition, % at 7.5 µM (by protocol) | 0.77% of 300,000 active;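 active = more than half of replicate wells show activity change below -50%, luminescence cut by over half; inconclusive = some wells, but at most half, below -50%; inactive = no replicate well below -50%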;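 also: luciferase reports HSF-1 transcriptional activity via heat shock element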
HSF1 activator: increases HSF-1 driven luciferase reporter signal; NIH3T3-HGL HSF-1 luciferase reporter, MG132, 8 h; 100% = twice DMSO control signal; activation, % at 9 µM; 1.7% of 300,000 active;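 active = mean replicate activation of at least 50% with a set share of replicates each reaching 50%; inconclusive = only one of those two conditions met; inactive = mean below 50% and too few replicates reaching it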
ARNT-TACC3 inh: disrupts binding between human ARNT and TACC3. Q9Y6A5. AlphaScreen His-ARNT PAS-B/GST-TACC3 binding, luminescence; TACC3 fragment carries E629A point mutation. inhibition, % at 9.99 µM. 0.66% of 390,000 active. AID 623870;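 active = mean inhibition of replicates at least 50% and at least half of replicates each reaching 50%; inconclusive = half or more replicates reach 50% but mean below 50%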
HSP90 inh: blocks HSP90-mediated luciferase refolding in reticulocyte lysate | Rabbit reticulocyte lysate, luciferase refolding luminescence, 3 h | inhibition, % at 5.6 µM | 0.91% of 290,000 active | AID 1789;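 active = inhibition above the screen-wide mean plus 3 SD, computed separately per campaign, cut at about 16% in these data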;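 also: inhibitors lower the luminescence because luciferase stays unfolded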
HSP90 inh confirm: HSP90 inhibition, confirmation assay. AID 1846. shares compounds with HSP90 inh. rabbit reticulocyte lysate, luciferase refolding luminescence, 3 h. 64% of 2,300 active. inhibition, % at 5.9 µM; in the data active = inhibition above about 18%
luciferase ctr: firefly luciferase inhibition, HSP90 counter-screen. purified native firefly luciferase, luminescence. shares compounds with HSP90 inh. AID 1847. 48% of 2,300 active. inhibition, % at 5.9 µM;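 active = inhibition above the mean inhibition of all tested sample wells plus 3 SD, cut at about 10% in these data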
Target sequence (P08659 whole entry, looked up): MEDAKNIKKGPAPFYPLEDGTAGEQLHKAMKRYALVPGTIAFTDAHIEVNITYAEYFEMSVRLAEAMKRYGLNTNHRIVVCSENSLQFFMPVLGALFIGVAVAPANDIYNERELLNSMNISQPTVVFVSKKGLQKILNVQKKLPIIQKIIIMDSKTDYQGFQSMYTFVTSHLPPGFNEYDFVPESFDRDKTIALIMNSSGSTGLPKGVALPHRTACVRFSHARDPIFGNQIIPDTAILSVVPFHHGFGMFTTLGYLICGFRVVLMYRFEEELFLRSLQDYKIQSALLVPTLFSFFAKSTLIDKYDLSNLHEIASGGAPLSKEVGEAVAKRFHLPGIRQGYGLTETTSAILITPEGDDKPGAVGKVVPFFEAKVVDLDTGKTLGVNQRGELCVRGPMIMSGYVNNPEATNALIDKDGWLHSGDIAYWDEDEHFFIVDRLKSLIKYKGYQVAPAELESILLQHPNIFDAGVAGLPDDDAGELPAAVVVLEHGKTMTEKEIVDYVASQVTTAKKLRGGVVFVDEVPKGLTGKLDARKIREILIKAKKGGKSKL
Each line names hits and unclear results; the compound was inactive in the other large screens (follow-up assays come after a bar, where shown).

O=C(Nc1ccc2ccccc2c1)c1ccc(Cl)cc1	HSP90 inh 22.6 | HSP90 inh confirm 36.6 | luciferase ctr 17.2
CCOC(=O)c1sc2nc3c(cc2c1N)COC(C(C)C)C3 (stereo not drawn)	HSF1 inh -59.5, HSP90 inh 24.7 | HSP90 inh confirm 44.3 | luciferase ctr 41.1
Cc1nc(NC(N)=S)sc1C(=O)Nc1ccccc1	HSP90 inh 18.8 | HSP90 inh confirm 25.9 | luciferase ctr inactive
Cc1ccc(Cn2ccc(-c3cnc(-c4ccccc4)s3)n2)cc1	none
O=C(NCC1CC1)[C@@H]1[C@@H](CO)[C@@H]2Cn3c(ccc(-c4cccnc4)c3=O)[C@H]1N2C(=O)C1CCCCC1	none (no result: HIF act, HSF1 inh, HSF1 activator, HSP90 inh)
N/C(=N\OCc1ccc([N+](=O)[O-])cc1)c1ccccn1	HSP90 inh 84 | HSP90 inh confirm 91 | luciferase ctr 86
COc1ccc(CN2CCN(c3nc4ccccc4s3)CC2)cc1	none
CC(=O)N(/N=C1\Sc2ccccc2C1=O)c1cccc(C)c1	HSP90 inh 40 | HSP90 inh confirm 76 | luciferase ctr inactive
OCCNC(=S)Nc1cc(Cl)cc(Cl)c1	HSP90 inh 18.4 | HSP90 inh confirm inactive | luciferase ctr inactive
O=C(c1ccc(Cl)cc1)N1CCc2ccccc21	HSP90 inh 18 | HSP90 inh confirm inactive | luciferase ctr inactive
Oc1oc(-c2cccc3ccccc23)nc1/C=N/c1nccs1	none
CC(C)(C)c1ccc(C(=O)O/N=C(\N)c2ccccn2)cc1	HSF1 inh -89, HSP90 inh 73 (no result: ARNT-TACC3 inh) | HSP90 inh confirm 64 | luciferase ctr 83
O=C(Nc1ccc2nc3n(c(=O)c2c1)CCCCC3)c1c(F)ccc([N+](=O)[O-])c1F	HSP90 inh 24 | HSP90 inh confirm inactive | luciferase ctr inactive
O=C(C[C@@H]1CC[C@H]2[C@@H](COC[C@@H](O)CN2Cc2cccc(C(F)(F)F)c2)O1)NCc1ccc(F)cc1	none (no result: HIF act, HSF1 inh, HSF1 activator, HSP90 inh)
O=C(Nc1nc2cc3c(cc2s1)OCO3)c1ccco1	HSP90 inh 25 (no result: HIF act, HSF1 inh, HSF1 activator) | HSP90 inh confirm 69 | luciferase ctr 68
CCCCCCN1C=CC(=C2C(=O)c3ccccc3C2=O)C=C1	HSF1 inh inconclusive, HSP90 inh 48 | HSP90 inh confirm 84 | luciferase ctr 78
S=C(N/N=C1\CCc2ccccc21)NC1CCCCC1	HSF1 inh -55, HSP90 inh 26 | HSP90 inh confirm 34 | luciferase ctr inactive
COc1ccc(NC(=O)N(C)C[C@H]2Oc3ncc(-c4ccc(C#N)cc4)cc3C(=O)N([C@H](C)CO)C[C@@H]2C)cc1	none (no result: HIF act, HSF1 inh, HSF1 activator, HSP90 inh)
C/C(=N\NC(=O)c1cc(Br)ccc1O)c1ccccn1	none
COc1cccc(CNC(C)(C)CO)c1OCc1ccc(Cl)cc1	none
CCc1ccn2cc(-c3cc(-c4ccccc4)no3)nc2c1	HSF1 inh -68.6, HSP90 inh 82.2 | HSP90 inh confirm 86.4 | luciferase ctr 84.3
C[C@H]1CN([C@@H](C)CO)C(=O)Cc2cc(NC(=O)CCCCCC(=O)Nc3ccccc3N)ccc2O[C@H]1CN(C)C(=O)Nc1ccc(C(F)(F)F)cc1	none (no result: HIF act, HSF1 inh, HSF1 activator, HSP90 inh)
CC(C)Cc1cc(C(=O)Nc2ccc(Br)cc2)no1	none
C[C@@H]1CN([C@@H](C)CO)C(=O)c2cc(NC(=O)Nc3ccc(F)cc3)ccc2O[C@@H]1CN(C)CC1CCCCC1	none (no result: HIF act, HSF1 inh, HSF1 activator, HSP90 inh)
CCNC(=O)Nc1ccc2c(c1)C(=O)N(C)[C@@H]1CC[C@@H](CC(=O)NCCN3CCCC3)O[C@H]1CO2	none (no result: HIF act, HSF1 inh, HSF1 activator, HSP90 inh)
CCOC(=O)N/N=C/c1cn(CCCOc2ccccc2)c2ccccc12	none
O=C(N/N=C/c1cn(-c2ccccc2)nc1-c1cccs1)c1ccncc1	none
C[C@H]1CN([C@@H](C)CO)C(=O)c2cccc(NS(=O)(=O)c3ccccc3)c2O[C@H]1CN(C)S(=O)(=O)c1ccc(Cl)cc1	none (no result: HIF act, HSF1 inh, HSF1 activator, HSP90 inh)
COc1ccc2c(c1)c(C(=O)CN1CCN(Cc3ccccc3)CC1)c(C)n2C	HSP90 inh 28.1 | HSP90 inh confirm inactive | luciferase ctr inactive
CC(=O)Nc1ccc(OS(=O)(=O)c2ccc([N+](=O)[O-])cc2)cc1	HSP90 inh 54.6 | HSP90 inh confirm 75.7 | luciferase ctr inactive
COc1ccc(-c2nsc3c(N4CCCCC4C)ncnc23)cc1 (stereo not drawn)	HSF1 inh -95, HSP90 inh 78 | HSP90 inh confirm 83 | luciferase ctr 80
